Assay [1] concerns Epidermal growth factor receptor (Homo sapiens), P00533 [T790M]. To be noted: at 1 µM.
Assay [2] deals with Epidermal growth factor receptor (Homo sapiens), P00533 [L858R,T790M]. To be noted: at 0.1 µM.
Assay [3] has the same test system. To be noted: at 1 µM.
Assay [4] deals with Ephrin type-A receptor 2 (Homo sapiens) (UniProt P29317). The note with it: at 0.1 µM.
For assay [5] the target is unchanged. To be noted: at 1 µM.
In assay [6] the target is T1, Ephrin type-A receptor 3 (Homo sapiens) (UniProt P29320).
T1 sequence (whole entry): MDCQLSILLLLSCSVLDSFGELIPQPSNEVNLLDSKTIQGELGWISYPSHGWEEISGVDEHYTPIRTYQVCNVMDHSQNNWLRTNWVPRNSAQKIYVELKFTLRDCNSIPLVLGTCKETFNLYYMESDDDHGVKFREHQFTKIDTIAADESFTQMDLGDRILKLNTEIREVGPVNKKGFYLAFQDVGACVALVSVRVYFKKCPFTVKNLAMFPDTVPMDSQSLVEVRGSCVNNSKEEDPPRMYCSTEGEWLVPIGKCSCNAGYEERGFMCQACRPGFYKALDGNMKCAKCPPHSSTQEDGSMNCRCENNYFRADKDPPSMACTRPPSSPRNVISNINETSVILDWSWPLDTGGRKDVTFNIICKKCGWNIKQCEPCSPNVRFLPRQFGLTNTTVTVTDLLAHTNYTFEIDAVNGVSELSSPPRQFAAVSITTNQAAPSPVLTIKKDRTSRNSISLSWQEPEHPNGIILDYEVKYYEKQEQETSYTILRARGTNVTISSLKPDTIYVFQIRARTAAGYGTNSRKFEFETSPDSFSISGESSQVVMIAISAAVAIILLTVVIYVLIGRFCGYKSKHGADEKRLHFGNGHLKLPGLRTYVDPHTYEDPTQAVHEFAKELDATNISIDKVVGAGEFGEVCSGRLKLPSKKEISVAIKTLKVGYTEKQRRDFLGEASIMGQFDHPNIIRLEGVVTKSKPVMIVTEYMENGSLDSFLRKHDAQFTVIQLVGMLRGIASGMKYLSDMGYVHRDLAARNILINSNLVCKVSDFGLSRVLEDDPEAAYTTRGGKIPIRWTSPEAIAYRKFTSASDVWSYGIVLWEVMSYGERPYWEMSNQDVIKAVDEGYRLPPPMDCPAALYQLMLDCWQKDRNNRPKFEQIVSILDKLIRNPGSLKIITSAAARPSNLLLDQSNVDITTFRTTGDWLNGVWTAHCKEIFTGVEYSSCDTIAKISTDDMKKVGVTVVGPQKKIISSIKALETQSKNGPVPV
The note with it: at 0.1 µM.

In assay [7] the target is T1, Ephrin type-A receptor 3 (Homo sapiens). To be noted: at 1 µM.
Assay [8] addresses Ephrin type-A receptor 4 (Homo sapiens) (UniProt P54764). The note with it: at 0.1 µM.
Assay [9] has the same target. To be noted: at 1 µM.
The target in assay [10] is T2, Ephrin type-B receptor 2 (Homo sapiens) (UniProt P29323).
T2 sequence (whole entry): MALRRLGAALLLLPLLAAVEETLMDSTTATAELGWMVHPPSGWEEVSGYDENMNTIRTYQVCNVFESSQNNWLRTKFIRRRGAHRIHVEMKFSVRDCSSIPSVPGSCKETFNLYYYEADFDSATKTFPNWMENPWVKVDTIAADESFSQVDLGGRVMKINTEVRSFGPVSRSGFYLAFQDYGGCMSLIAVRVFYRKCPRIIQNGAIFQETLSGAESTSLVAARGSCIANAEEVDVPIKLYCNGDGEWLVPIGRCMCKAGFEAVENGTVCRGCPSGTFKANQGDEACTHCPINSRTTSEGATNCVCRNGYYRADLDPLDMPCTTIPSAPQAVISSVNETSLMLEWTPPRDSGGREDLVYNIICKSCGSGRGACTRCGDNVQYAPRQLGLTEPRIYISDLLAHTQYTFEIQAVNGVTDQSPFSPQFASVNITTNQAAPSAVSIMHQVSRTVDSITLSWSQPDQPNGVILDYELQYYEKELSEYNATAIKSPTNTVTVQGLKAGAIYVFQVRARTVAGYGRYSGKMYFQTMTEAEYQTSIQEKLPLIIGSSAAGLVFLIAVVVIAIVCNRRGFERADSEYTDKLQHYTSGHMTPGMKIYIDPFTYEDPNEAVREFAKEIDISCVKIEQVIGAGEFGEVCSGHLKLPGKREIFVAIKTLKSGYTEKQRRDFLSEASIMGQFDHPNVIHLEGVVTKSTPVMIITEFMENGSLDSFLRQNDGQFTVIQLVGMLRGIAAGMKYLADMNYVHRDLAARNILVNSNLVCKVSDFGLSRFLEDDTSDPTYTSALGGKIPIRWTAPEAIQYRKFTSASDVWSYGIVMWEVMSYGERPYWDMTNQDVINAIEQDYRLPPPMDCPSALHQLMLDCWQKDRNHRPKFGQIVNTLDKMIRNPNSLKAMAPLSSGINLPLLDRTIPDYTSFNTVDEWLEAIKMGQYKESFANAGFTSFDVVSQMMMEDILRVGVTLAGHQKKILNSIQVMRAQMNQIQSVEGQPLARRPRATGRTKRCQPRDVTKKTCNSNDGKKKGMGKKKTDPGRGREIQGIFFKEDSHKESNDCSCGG
The note with it: at 0.1 µM.

For assay [11], the target named is T2, Ephrin type-B receptor 2 (Homo sapiens). The note with it: at 1 µM.
For assay [12], the target named is T3, Ephrin type-B receptor 3 (Homo sapiens) (UniProt P54753).
T3 sequence (whole entry): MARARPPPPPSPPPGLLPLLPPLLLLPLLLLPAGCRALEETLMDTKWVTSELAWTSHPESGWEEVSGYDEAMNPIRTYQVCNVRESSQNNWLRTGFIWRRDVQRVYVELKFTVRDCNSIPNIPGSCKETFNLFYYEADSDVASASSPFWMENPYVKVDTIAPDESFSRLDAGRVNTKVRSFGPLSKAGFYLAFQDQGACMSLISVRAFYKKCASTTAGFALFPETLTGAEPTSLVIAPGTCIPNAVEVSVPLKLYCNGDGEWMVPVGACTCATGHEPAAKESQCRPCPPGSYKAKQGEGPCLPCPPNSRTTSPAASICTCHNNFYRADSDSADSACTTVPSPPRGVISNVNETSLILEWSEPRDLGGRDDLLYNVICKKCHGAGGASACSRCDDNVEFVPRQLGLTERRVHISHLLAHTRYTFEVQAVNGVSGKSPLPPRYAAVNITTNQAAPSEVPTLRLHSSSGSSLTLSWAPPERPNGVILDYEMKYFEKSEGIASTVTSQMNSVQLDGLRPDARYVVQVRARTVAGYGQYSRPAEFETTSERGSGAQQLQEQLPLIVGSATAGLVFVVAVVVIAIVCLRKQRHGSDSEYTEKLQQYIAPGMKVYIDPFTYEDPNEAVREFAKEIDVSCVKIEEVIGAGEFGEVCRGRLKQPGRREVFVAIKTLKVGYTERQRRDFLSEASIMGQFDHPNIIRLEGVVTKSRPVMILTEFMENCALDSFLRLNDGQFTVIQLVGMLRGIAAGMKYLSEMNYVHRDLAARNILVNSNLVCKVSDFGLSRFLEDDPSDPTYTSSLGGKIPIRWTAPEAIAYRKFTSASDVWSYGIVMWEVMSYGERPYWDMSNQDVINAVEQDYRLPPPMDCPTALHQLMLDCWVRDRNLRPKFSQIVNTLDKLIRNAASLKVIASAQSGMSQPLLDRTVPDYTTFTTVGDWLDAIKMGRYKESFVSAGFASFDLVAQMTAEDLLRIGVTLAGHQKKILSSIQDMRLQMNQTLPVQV
The note with it: at 0.1 µM.

The target in assay [13] is T3, Ephrin type-B receptor 3 (Homo sapiens). The note with it: at 1 µM.
The target of assay [14] is T4, Ephrin type-B receptor 4 (Homo sapiens) (UniProt P54760).
T4 sequence (whole entry): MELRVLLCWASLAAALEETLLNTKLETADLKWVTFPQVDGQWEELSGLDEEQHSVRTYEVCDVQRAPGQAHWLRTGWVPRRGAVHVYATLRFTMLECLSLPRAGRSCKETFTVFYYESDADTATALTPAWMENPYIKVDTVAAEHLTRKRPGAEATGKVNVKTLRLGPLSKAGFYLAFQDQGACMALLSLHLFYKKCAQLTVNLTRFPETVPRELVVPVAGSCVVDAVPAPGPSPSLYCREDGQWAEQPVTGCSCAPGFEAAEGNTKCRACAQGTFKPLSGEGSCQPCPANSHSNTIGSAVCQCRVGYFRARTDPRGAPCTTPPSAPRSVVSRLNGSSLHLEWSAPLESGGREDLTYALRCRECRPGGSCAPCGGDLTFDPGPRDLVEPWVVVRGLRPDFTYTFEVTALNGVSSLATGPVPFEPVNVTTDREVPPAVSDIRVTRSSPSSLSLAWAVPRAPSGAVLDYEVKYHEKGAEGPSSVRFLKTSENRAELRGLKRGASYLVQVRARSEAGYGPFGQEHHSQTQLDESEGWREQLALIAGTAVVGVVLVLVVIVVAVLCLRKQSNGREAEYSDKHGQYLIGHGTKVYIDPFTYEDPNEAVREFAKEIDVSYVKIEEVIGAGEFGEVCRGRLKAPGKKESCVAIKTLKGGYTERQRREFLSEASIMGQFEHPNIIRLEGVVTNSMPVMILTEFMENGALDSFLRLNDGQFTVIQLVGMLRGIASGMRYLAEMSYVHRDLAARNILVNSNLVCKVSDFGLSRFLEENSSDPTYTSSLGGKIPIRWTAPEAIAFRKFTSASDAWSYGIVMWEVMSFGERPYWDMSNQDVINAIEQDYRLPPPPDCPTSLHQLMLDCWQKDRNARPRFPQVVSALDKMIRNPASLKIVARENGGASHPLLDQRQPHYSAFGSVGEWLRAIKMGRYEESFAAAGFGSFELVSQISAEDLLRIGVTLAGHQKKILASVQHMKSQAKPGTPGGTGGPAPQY
The note with it: at 0.1 µM.

Assay [15] deals with T4, Ephrin type-B receptor 4 (Homo sapiens). To be noted: at 1 µM.
Assay [16] addresses Receptor tyrosine-protein kinase erbB-2 (Homo sapiens) (UniProt P04626). The note with it: at 0.1 µM.
Assay [17] shares this target. To be noted: at 1 µM.
Assay [18] deals with Receptor tyrosine-protein kinase erbB-4 (Homo sapiens) (UniProt Q15303). To be noted: at 0.1 µM.
Receptor tyrosine-protein kinase erbB-4 (Homo sapiens), sequence (Q15303 whole entry): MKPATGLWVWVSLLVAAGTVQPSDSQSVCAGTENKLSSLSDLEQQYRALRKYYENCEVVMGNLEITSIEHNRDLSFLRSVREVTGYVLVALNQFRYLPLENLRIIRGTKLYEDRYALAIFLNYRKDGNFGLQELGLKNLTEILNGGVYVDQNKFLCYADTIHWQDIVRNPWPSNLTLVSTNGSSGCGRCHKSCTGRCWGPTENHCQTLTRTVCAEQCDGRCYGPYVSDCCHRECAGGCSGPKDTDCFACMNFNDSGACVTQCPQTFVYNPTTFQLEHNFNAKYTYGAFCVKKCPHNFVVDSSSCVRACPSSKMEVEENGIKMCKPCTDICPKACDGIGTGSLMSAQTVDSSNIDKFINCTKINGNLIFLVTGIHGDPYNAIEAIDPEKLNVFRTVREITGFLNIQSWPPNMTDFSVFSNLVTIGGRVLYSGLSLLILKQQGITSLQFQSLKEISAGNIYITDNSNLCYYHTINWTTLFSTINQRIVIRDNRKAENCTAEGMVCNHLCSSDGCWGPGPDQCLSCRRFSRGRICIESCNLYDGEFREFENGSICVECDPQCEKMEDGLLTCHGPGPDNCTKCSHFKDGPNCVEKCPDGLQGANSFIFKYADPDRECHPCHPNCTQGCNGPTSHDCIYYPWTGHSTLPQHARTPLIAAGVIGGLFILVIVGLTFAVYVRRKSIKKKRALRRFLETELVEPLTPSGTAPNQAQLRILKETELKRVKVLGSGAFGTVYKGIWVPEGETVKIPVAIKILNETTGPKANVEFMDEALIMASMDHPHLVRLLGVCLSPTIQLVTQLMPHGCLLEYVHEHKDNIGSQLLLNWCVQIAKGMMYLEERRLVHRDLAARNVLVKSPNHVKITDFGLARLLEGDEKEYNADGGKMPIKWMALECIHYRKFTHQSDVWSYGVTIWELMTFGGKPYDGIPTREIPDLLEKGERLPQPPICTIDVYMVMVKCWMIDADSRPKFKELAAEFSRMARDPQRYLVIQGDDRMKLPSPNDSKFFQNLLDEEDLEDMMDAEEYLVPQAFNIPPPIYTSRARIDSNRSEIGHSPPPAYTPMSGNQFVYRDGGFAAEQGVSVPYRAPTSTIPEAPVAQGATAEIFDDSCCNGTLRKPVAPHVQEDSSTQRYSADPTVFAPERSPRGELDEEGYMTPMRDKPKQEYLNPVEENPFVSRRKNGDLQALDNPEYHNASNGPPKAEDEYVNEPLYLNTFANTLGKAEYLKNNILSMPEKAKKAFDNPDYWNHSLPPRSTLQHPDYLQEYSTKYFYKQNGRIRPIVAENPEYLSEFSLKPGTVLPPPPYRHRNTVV
Assay [19] shares this target. The note with it: at 1 µM.
For assay [20], the target named is Tyrosine-protein kinase Fer (Homo sapiens) (UniProt P16591). To be noted: at 0.1 µM.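 Also: reported figures are averaged percent inhibition of FER.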

Epidermal growth factor receptor (Homo sapiens), P00533 [L858R,T790M], sequence (P00533 whole entry T790M/L858R, looked up): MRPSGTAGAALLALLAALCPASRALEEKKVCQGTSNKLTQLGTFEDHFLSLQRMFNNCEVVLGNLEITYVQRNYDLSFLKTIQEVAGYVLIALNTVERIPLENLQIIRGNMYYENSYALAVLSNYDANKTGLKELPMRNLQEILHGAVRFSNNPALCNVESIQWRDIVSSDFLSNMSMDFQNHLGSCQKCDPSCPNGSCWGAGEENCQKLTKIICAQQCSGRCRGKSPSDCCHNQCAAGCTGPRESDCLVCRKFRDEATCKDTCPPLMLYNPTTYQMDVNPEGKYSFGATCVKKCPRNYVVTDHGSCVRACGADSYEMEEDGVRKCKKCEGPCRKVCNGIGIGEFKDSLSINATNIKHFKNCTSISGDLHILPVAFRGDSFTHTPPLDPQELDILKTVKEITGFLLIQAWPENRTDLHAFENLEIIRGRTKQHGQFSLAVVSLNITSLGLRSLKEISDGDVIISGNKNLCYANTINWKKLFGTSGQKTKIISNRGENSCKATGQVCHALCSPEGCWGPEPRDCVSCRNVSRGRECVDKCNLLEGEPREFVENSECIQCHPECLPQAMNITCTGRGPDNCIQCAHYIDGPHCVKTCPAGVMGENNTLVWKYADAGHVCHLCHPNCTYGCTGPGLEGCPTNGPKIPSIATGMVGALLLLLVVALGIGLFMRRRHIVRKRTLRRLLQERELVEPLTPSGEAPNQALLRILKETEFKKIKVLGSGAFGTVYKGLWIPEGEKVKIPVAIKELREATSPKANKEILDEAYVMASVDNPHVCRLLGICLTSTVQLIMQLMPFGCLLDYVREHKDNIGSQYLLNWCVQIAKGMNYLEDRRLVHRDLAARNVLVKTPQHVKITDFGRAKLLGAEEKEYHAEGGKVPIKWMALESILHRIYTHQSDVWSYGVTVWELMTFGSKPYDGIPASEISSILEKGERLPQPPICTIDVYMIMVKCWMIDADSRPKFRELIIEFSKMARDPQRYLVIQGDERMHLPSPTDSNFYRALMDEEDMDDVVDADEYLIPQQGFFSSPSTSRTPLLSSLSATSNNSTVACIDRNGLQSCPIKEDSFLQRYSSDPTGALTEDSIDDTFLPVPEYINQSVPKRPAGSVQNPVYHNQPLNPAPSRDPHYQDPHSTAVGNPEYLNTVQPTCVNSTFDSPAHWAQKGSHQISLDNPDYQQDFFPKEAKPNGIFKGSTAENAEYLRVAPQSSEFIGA
Ephrin type-A receptor 2 (Homo sapiens), sequence (P29317 whole entry): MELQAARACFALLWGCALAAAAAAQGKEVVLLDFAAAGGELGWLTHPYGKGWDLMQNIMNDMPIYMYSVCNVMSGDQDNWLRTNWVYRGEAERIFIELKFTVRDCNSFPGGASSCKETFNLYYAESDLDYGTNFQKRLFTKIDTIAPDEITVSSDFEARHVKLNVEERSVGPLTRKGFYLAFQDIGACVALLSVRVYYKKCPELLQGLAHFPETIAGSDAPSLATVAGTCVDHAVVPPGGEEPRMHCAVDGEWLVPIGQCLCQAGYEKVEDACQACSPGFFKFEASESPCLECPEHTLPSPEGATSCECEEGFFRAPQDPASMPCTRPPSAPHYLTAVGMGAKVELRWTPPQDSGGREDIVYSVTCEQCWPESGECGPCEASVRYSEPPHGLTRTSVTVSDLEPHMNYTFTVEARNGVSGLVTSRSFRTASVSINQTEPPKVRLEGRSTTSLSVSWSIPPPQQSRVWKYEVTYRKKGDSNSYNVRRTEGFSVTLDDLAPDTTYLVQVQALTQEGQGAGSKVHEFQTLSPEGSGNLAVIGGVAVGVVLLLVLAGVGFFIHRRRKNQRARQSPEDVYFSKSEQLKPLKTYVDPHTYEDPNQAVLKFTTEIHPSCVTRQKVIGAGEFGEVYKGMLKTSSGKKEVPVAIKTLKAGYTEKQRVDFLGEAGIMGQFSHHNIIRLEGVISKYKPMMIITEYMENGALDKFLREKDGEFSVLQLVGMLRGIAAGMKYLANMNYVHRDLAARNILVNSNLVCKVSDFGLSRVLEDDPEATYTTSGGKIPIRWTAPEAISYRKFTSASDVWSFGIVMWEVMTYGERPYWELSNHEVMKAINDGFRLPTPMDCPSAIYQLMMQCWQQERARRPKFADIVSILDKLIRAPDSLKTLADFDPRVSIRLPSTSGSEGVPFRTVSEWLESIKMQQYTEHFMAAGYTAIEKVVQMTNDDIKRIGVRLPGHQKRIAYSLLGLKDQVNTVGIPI
Ephrin type-A receptor 4 (Homo sapiens), sequence (P54764 whole entry): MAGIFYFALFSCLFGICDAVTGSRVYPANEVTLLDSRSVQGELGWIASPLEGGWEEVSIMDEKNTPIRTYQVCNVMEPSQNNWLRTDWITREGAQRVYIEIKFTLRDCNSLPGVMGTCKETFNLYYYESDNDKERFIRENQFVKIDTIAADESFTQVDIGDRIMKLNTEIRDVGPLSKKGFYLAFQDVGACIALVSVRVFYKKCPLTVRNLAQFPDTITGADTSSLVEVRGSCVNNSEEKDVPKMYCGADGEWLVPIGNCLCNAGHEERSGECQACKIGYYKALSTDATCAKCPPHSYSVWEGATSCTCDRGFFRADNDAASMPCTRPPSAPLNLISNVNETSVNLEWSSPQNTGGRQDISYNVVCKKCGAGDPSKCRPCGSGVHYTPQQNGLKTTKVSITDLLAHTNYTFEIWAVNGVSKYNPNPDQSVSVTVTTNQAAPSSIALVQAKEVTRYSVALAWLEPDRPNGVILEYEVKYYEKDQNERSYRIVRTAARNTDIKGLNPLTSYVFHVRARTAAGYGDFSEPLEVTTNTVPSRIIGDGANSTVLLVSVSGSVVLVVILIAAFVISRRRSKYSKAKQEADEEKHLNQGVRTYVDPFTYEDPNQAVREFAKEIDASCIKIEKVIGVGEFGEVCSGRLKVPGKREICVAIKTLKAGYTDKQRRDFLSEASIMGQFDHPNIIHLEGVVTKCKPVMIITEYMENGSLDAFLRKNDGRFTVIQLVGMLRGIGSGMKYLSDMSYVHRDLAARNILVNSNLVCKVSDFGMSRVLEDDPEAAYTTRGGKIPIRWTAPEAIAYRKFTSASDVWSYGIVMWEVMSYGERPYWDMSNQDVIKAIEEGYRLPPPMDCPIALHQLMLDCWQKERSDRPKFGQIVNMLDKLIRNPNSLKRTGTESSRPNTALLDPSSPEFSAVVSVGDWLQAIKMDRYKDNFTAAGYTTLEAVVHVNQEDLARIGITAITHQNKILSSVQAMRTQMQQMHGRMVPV

As to `Cc1ccc(O)cc1Nc1ccnc2ccc(S(C)(=O)=O)cc12`, the inhibition (usually the relative decrease from the control value, in per cent) in [1] worked out at 7.86%; in [2], 4.88%; in assay [3], 5.18%; in assay [4], 91.3%; in [5], 95.7%; in [6], 92.2%. For the same molecule, the inhibition in assay [7] was found to be 81.5%; in assay [8], 89.3%; in [9], 93.5%; in assay [10] it was 83.6%; in assay [11], 86.3%; in assay [12] it was 96.9%. The inhibition turned out to be 97.3% in assay [13]; 91.6% in assay [14]; 95.6% in assay [15]; 4.44% in assay [16]; 5.88% in assay [17]; 20.2% in assay [18]. In addition, the inhibition came to 52.2% in assay [19] and 4.91% in [20].
In the case of `NS(=O)(=O)c1ccc(-c2cc3ccncc3cc2OCc2ccccc2)cc1`, the inhibition in assay [1] was found to be 4.44%; in [2], 2.11%; in assay [3] it was 2.39%; in [4] it was 0.69%; in [5], 0.7%; in assay [6], 2.29%. Also, the inhibition in [7] is 3.77%; in assay [8] it was 9.03%; in assay [9] it was 10.4%; in [10] it was 7.31%; in [11], 12.6%; in [12], 5.73%. For the same molecule, the inhibition was determined as 3.29% in assay [13]; 2.88% in assay [14]; 2.91% in assay [15]; 2.03% in [16]; 3.62% in [17]; 7.38% in assay [18]. The inhibition in assay [19] turned out to be 8.97%; in [20], 5.47%.

For the origin of these results see ChEMBL document CHEMBL1961873, “Compounds: GSK PKIS; Assays: Nanosyn kinase panel” (2012).
